Data: PubChem BioAssay (Tox21)
The source made the active and inactive calls. Where a call stands in place of a potency, no number is given. Calls come from the whole dose curve.

Experiment: G protein-coupled receptor (GPCR) small molecule agonists, calcium flux assay: HEK293 wild type cell line counter screen (AID 1920065)
Settings: HEK293 WT calcium flux, fluorescence, agonist mode; series mostly up to 57.6 µM
From the text: U.S. Tox21 Program National Center for Advancing Translational Sciences [NCATS] Division of Preclinical Innovation [DPI] U.S. Environmental Protection Agency [EPA] National Institutes of Environmental Health Sciences [NIEHS] National Toxicology Program [NTP] U.S. Food and Drug Administration [FDA] Assay overview: The increased intracellular calcium release that occurred upon G protein-coupled receptor (GPCR) activation led to the frequent use of calcium flux assays to detect GPCR activation. For the purpose of studying and screening compounds that may activate GPCR, receptor-overexpressing models were typically generated using Hek293 wild-type (WT) cells. In order to eliminate the compounds that may have induced calcium release for non-specific activation, a counter-assay utilizing calcium flux on Hek293 WT cells was performed. The data were formulated in order to serve as a control for any calcium flux detection utilizing Hek293 cells with either GPCR overexpression or gene modification. The procurement of Hek293 WT cells from ATCC. Fluorescence intensity can be utilized to determine the activation of the compound in a calcium flux assay. As a counter control, this cell line was utilized to screen the Tox21 10K compound library.
Assay Protocol Summary: Hek293 cells were dispensed at 1500cells/4uL/well in 1536-well black wall/clear bottom plates using a multidrop dispenser. After the assay plates were incubated at a 37 C/5% CO2 incubator for 18 hours, 4 uL of Calcium Dye Solution was added to each well. The plates were incubated at 37 C for 1 hour. For agonist mode, 23 nL of compounds dissolved in DMSO, positive control (ATP) or DMSO only was transferred to the assay plate by a pin tool station. The fluorescence intensity in the plates was measured using FDSS 7000EX kinetic plate reader with a filter set of Ex/Em=480/540 for 3 min at 1 sec intervals. Each test compound was measured at 15 concentrations and in triplicates.

Row | SMILES | Potency
1 | NCCO | inactive
2 | Clc1ccc2c(c1)C(N1CCNCC1)=Nc1ccccc1O2 | inactive
3 | O=C(O)/C=C/c1cnc[nH]1 | inactive
4 | S=C(NC1CCCCC1)NC1CCCCC1 | inactive
5 | CCCCCCC1(C)CCC(=O)O1 (stereo not given) | inactive
6 | CC1(C)[C@H]2CC[C@]1(C)[C@H](O)C2 | inactive
7 | O=C1Nc2ccccc2C1(c1ccc(O)cc1)c1ccc(O)cc1 | inactive
8 | CC1(C)[C@@H]2CC[C@@]1(C)[C@H](O)C2 | inactive
9 | CCCN1C=CN(C)C1 | inactive
10 | Cc1ccc(C=O)cc1 | inactive
11 | Cc1cc(O)cc2c1O[C@](C)(CCC[C@H](C)CCC[C@H](C)CCCC(C)C)CC2 | inactive
12 | COC(=O)/C=C(/C)N | inactive
13 | O=C(NCN1CCOCC1)c1cnccn1 | inactive
14 | O=P(O)(OCc1ccccc1)OCc1ccccc1 | inactive
15 | Cc1cc(O)cc(C)c1Cl | inactive
16 | N[C@H](Cc1c[nH]c2ccccc12)C(=O)O | inactive
17 | C[C@@H]1CCC[C@H](C)N1CCCC(O)(c1ccccc1)c1ccccn1 (stereo not given in full) | inactive
18 | CCC(C)C(=O)OCCc1ccccc1 (stereo not given) | inactive
19 | O=C(c1ccc2c(c1)C(=O)OC2=O)c1ccc2c(c1)C(=O)OC2=O | inactive
20 | CSc1ccc(C(=O)c2[nH]c(=O)[nH]c2C)cc1 | inactive

Row | SMILES | Potency
21 | OC[C@H]1O[C@@H]2O[C@H]3[C@H](O)[C@@H](O)[C@@H](O[C@H]4[C@H](O)[C@@H](O)[C@@H](O[C@H]5[C@H](O)[C@@H](O)[C@@H](O[C@H]6[C@H](O)[C@@H](O)[C@@H](O[C@H]7[C@H](O)[C@@H](O)[C@@H](O[C@H]8[C@H](O)[C@@H](O)[C@@H](O[C@H]1[C@H](O)[C@H]2O)O[C@@H]8CO)O[C@@H]7CO)O[C@@H]6CO)O[C@@H]5CO)O[C@@H]4CO)O[C@@H]3CO | inactive
22 | O | inactive
23 | CC(C)(O)C(=O)c1ccc(OCCO)cc1 | inactive
24 | c1ccc2nccnc2c1 | inactive
25 | CC(C)S | inactive
26 | CCCC[O][Al]([O]CCCC)[O]CCCC | inactive
27 | c1ccc2cnncc2c1 | inactive
28 | CCCC/C=C\CCCCCCCCCC=O | inactive
29 | NS(=O)(=O)c1ccccc1OC(F)(F)F | inactive
30 | BrC1CCC(Br)C(Br)CCC(Br)C(Br)CCC1Br (stereo not given) | inactive
31 | CC1CCC(C(C)(C)S)C(=O)C1 (stereo not given) | inactive
32 | FC(F)(F)/C(=N\OCC1OCCO1)c1ccc(Cl)cc1 | inactive
33 | Cc1ccc(S(=O)(=O)O)c(C)c1 | inactive
34 | CC(O)CNCC(C)O (stereo not given) | inactive
35 | Cc1ccccc1N=O | inactive
36 | CC[C@H](C)[C@H](N)C(=O)O | inactive
37 | CSc1nnc(C(C)(C)C)c(=O)[nH]1 | inactive
38 | CCOc1cc(NC(C)=O)ccc1C(=O)OC | inactive
39 | CO[Si](CCCCl)(OC)OC | inactive
40 | CC(C)OC(=O)CCCCC(=O)OC(C)C | inactive
